Measurements published in the supplement of paper PMC7411054.

Experiments:
Conditions in all cases: treatment time: 24 h
HepG2-ACTB-RAB5A = assay: lowest phenotypically active concentration; higher = less potent
How it was run: (§1)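 Cells from fifteen gene-edited reporter lines (A549, HepG2 and WPMY1) were treated for 24 h at 0.3, 1, 3 or 9 µM and imaged live, four wells per condition. Features were normalised per well to solvent control wells. A condition deviated if ≥3 of 4 wells passed the 95th percentile of control Euclidean distances and was reproducible if its median replicate Pearson correlation beat the 95th percentile of non-replicates; phenotypic activity needed both.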

HepG2-CANX-COX4 = assay: as above
How it was run: as §1

HepG2-TP53BP1-CLTA = assay: as above
How it was run: as §1

HepG2-TUBA1B-RELA = assay: as above
How it was run: as §1

WPMY1-ACTB-RAB5A [1] = assay: as above
How it was run: as §1

WPMY1-CANX-COX4 = assay: as above
How it was run: as §1

WPMY1-GM130-SQSTM1 = assay: as above
How it was run: as §1

WPMY1-TP53BP1-CLTA = assay: as above
How it was run: as §1

WPMY1-TUBA1B-RELA = assay: as above
How it was run: as §1

WPMY1-ACTB-RAB5A [2] = assay: phenotypically active (imaging signature differs from DMSO and reproducible) at any of 0.3-9 uM (binary (1 = active, 0 = inactive)); higher = active
How it was run: as §1

COc1ccc2[nH]c(C(=O)c3ccccc3)cc2c1
≤ 0.3 µM: lowest phenotypically active concentration (HepG2-ACTB-RAB5A) | lowest phenotypically active concentration (HepG2-CANX-COX4) | lowest phenotypically active concentration (HepG2-TP53BP1-CLTA) | lowest phenotypically active concentration (HepG2-TUBA1B-RELA) | lowest phenotypically active concentration (WPMY1-ACTB-RAB5A [1]) | lowest phenotypically active concentration (WPMY1-GM130-SQSTM1) | lowest phenotypically active concentration (WPMY1-TP53BP1-CLTA) | lowest phenotypically active concentration (WPMY1-TUBA1B-RELA)
active: phenotypically active (WPMY1-ACTB-RAB5A [2]) 1
3 µM: lowest phenotypically active concentration (WPMY1-CANX-COX4)

C[C@@H]1CN(CC(=O)Nc2ccc3c(c2)Cc2cccc(-c4cc(=O)cc(N5CCOCC5)o4)c2S3)C[C@H](C)O1
active: phenotypically active (WPMY1-ACTB-RAB5A [2]) 1
9 µM: lowest phenotypically active concentration (WPMY1-TUBA1B-RELA)
1 µM: lowest phenotypically active concentration (HepG2-ACTB-RAB5A)
3 µM: lowest phenotypically active concentration (HepG2-CANX-COX4) | lowest phenotypically active concentration (HepG2-TP53BP1-CLTA) | lowest phenotypically active concentration (HepG2-TUBA1B-RELA) | lowest phenotypically active concentration (WPMY1-ACTB-RAB5A [1]) | lowest phenotypically active concentration (WPMY1-CANX-COX4) | lowest phenotypically active concentration (WPMY1-GM130-SQSTM1) | lowest phenotypically active concentration (WPMY1-TP53BP1-CLTA)

Cc1n[nH]c2ccc(-c3cncc(OC[C@@H](N)Cc4ccccc4)c3)cc12
≤ 0.3 µM: lowest phenotypically active concentration (HepG2-ACTB-RAB5A) | lowest phenotypically active concentration (HepG2-CANX-COX4) | lowest phenotypically active concentration (HepG2-TP53BP1-CLTA) | lowest phenotypically active concentration (HepG2-TUBA1B-RELA) | lowest phenotypically active concentration (WPMY1-ACTB-RAB5A [1]) | lowest phenotypically active concentration (WPMY1-CANX-COX4) | lowest phenotypically active concentration (WPMY1-GM130-SQSTM1) | lowest phenotypically active concentration (WPMY1-TP53BP1-CLTA) | lowest phenotypically active concentration (WPMY1-TUBA1B-RELA)
active: phenotypically active (WPMY1-ACTB-RAB5A [2]) 1

CCC(=O)N1CCN(c2ccc(-n3c(=O)ccc4cnc5ccc(-c6cnc7ccccc7c6)cc5c43)cc2C(F)(F)F)CC1 [Torin 1]
≤ 0.3 µM: lowest phenotypically active concentration (HepG2-ACTB-RAB5A) | lowest phenotypically active concentration (HepG2-CANX-COX4) | lowest phenotypically active concentration (HepG2-TP53BP1-CLTA) | lowest phenotypically active concentration (HepG2-TUBA1B-RELA) | lowest phenotypically active concentration (WPMY1-ACTB-RAB5A [1]) | lowest phenotypically active concentration (WPMY1-CANX-COX4) | lowest phenotypically active concentration (WPMY1-GM130-SQSTM1) | lowest phenotypically active concentration (WPMY1-TP53BP1-CLTA) | lowest phenotypically active concentration (WPMY1-TUBA1B-RELA)
active: phenotypically active (WPMY1-ACTB-RAB5A [2]) 1

COc1cc(N2CCN(C)CC2)ccc1Nc1nccc(-c2cn(C)c3cnccc23)n1
active: phenotypically active (WPMY1-ACTB-RAB5A [2]) 1
3 µM: lowest phenotypically active concentration (HepG2-ACTB-RAB5A)
≤ 0.3 µM: lowest phenotypically active concentration (WPMY1-CANX-COX4)
1 µM: lowest phenotypically active concentration (HepG2-CANX-COX4) | lowest phenotypically active concentration (HepG2-TP53BP1-CLTA) | lowest phenotypically active concentration (HepG2-TUBA1B-RELA) | lowest phenotypically active concentration (WPMY1-ACTB-RAB5A [1]) | lowest phenotypically active concentration (WPMY1-GM130-SQSTM1) | lowest phenotypically active concentration (WPMY1-TP53BP1-CLTA) | lowest phenotypically active concentration (WPMY1-TUBA1B-RELA)

COc1ccc(S(=O)(=O)Nc2cccnc2Nc2ccc(O)cc2)cc1
active: phenotypically active (WPMY1-ACTB-RAB5A [2]) 1
≤ 0.3 µM: lowest phenotypically active concentration (WPMY1-ACTB-RAB5A [1]) | lowest phenotypically active concentration (WPMY1-CANX-COX4) | lowest phenotypically active concentration (WPMY1-TP53BP1-CLTA) | lowest phenotypically active concentration (WPMY1-TUBA1B-RELA)
1 µM: lowest phenotypically active concentration (HepG2-ACTB-RAB5A) | lowest phenotypically active concentration (HepG2-CANX-COX4) | lowest phenotypically active concentration (HepG2-TP53BP1-CLTA) | lowest phenotypically active concentration (HepG2-TUBA1B-RELA) | lowest phenotypically active concentration (WPMY1-GM130-SQSTM1)

Cc1cn(CCN2CCN(c3ccccc3-c3cc(C#N)cc(C(=O)NCCCN4CCCC4)c3)CC2)c2ccccc12
active: phenotypically active (WPMY1-ACTB-RAB5A [2]) 1
3 µM: lowest phenotypically active concentration (HepG2-TP53BP1-CLTA) | lowest phenotypically active concentration (HepG2-TUBA1B-RELA) | lowest phenotypically active concentration (WPMY1-ACTB-RAB5A [1]) | lowest phenotypically active concentration (WPMY1-CANX-COX4) | lowest phenotypically active concentration (WPMY1-GM130-SQSTM1) | lowest phenotypically active concentration (WPMY1-TP53BP1-CLTA) | lowest phenotypically active concentration (WPMY1-TUBA1B-RELA)
9 µM: lowest phenotypically active concentration (HepG2-CANX-COX4)
1 µM: lowest phenotypically active concentration (HepG2-ACTB-RAB5A)

CC(C)(C)Nc1nc(Nc2ccc(C(N)=O)cc2)cc(N)c1C#N
3 µM: lowest phenotypically active concentration (HepG2-ACTB-RAB5A) | lowest phenotypically active concentration (HepG2-CANX-COX4) | lowest phenotypically active concentration (HepG2-TP53BP1-CLTA) | lowest phenotypically active concentration (HepG2-TUBA1B-RELA) | lowest phenotypically active concentration (WPMY1-ACTB-RAB5A [1]) | lowest phenotypically active concentration (WPMY1-GM130-SQSTM1) | lowest phenotypically active concentration (WPMY1-TP53BP1-CLTA)
9 µM: lowest phenotypically active concentration (WPMY1-CANX-COX4) | lowest phenotypically active concentration (WPMY1-TUBA1B-RELA)
active: phenotypically active (WPMY1-ACTB-RAB5A [2]) 1
